Compounds without any hit were thinned out: in the full panel of roughly 83,000, 20% have a hit.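 Single-concentration screen, 48 h exposure, 96-well plates. Endpoint: percent growth. Below 10 = active.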 Values without a mark were called inactive. The source made the active and inactive calls.

In one assay the test system is TK-10 renal. Briefly: NCI-60 one-dose screen, 48 h (100 = growth as untreated, 0 = no growth, -100 = all killed). Conditions: 10 µM unless noted.
For the compound `C[C@H]1[C@H](C)CC[C@]2(C(=O)NCC#CCN3CCN(C)CC3)CC[C@]3(C)C(=CC[C@@H]4[C@@]5(C)Cc6c([nH]c7ccccc67)C(C)(C)[C@@H]5CC[C@]43C)[C@H]12`, the growth is 88.8%.

Take `N#Cc1c(NCc2ccccc2I)sc2c1CCCCC2`: the growth is 109%.

With `CN1C(=O)NC(c2ccc3c(c2)OCO3)C=C1c1ccccc1` (configuration not stated), the growth was 85%.

On to `COc1cc(/C=C\C(=O)O)ccc1OCc1ccccc1`, for which the growth was 101%.

With `CCN(CC)c1ccc(/C=N/NC(=O)CSc2nc3ccccc3c(=O)n2Cc2ccc(S(N)(=O)=O)cc2)c(O)c1`, the growth is 15.1%.

`Cc1ccc(S(=O)(=O)NNC(=O)/C(=C\c2ccc(Cl)cc2)c2nc3ccccc3s2)cc1`: the growth is 132%.

Consider `CCOC(=O)[C@@H]1CCCN(S(=O)(=O)c2ccc(S(=O)(=O)N(CC)CC)c(F)c2)C1`, for which the growth was 81.4%.

On to `Cc1ccc(CNc2c3ccccc3nc3cc(NC(=O)CCN4CCCC4)ccc23)cc1`, for which the growth was -20% (active).

Consider `COc1ccc(CC(C)=C(c2ccc(OCCN3CCCCCC3)cc2)c2ccc(OCCN3CCCCCC3)cc2)cc1`, for which the growth was -87.3% (active).

Take `CCCCNC(=O)Oc1ccc(/C(=C(\C)c2ccccc2)c2ccc(OCCN3CCCCC3)cc2)cc1`: the growth is 85.3%.

Turning to `Cn1c2ccccc2c2c3c(c4c5ccccc5n(C)c4c21)C(=O)OC3`, the growth was 135%.

`CNC(=O)c1cc(Cn2nc(C)c(NC(=O)Nc3ccc(Cl)c(C(F)(F)F)c3)c2C)ccn1`: the growth was 103%.

Turning to `O=C(Nc1ccc(NC(=O)c2cc(=O)[nH]c3ccccc23)cc1)Nc1cccc(Cl)c1`, the growth was 90.2%.

For the compound `COc1ccc(C(=O)CSc2nc(-c3cc(OC)ccc3OC)cc(-c3ccc(Cl)cc3)c2C#N)cc1`, the growth was 61.9%.

As to `Cc1cc(C)c(S(=O)(=O)Oc2ccccc2[N+](=O)[O-])c(C)c1`, the growth is 33.9%.

Take `O=C(CCN1CCCC1)Nc1ccc2c(NCc3ccccc3)c3ccccc3nc2c1`: the growth was 1.15% (active).

In the case of `CCN(CC)c1ccc(/C=N/NC(=O)CSc2nc3ccccc3c(=O)n2CCc2ccc(S(N)(=O)=O)cc2)c(O)c1`, the growth is 31.3%.

Regarding `O=C(CSc1nc2sc3c(c2c(=O)n1-c1ccc(Cl)cc1)CCCC3)Nc1nc(-c2cccc(Br)c2)cs1`, the growth was 113%.

For `COc1ccc(C(C)=O)c(OC)c1`, the growth was 99.5%.

For the compound `COc1cccc(-c2nc3occn3c2-c2ccnc(NCCCNS(=O)(=O)c3ccc(C(F)(F)F)cc3)n2)c1`, the growth is 106%.

For `C=C1C(=O)O[C@H]2[C@H]1CC/C(C(=O)NCCCCCNC(=O)/C1=C/CC[C@@]3(C)O[C@H]3[C@H]3OC(=O)C(=C)[C@@H]3CC1)=C\CC[C@@]1(C)O[C@@H]21`, the growth is 96.5%.

In the case of `C=C1C(=O)O[C@H]2[C@H]1CC/C(COC(=O)NCc1c[nH]c3ccc(F)cc13)=C\CC[C@@]1(C)O[C@@H]21`, the growth was -15.1% (active).

`Cc1cc2nc3c4cccc(O)c4n(CCN(C)C)c3nc2cc1C`: the growth was 72.8%.

For the compound `O=C(Cc1ccccc1)NNc1nc(Cl)nc(N2CCN(C(c3ccccc3)c3ccccc3)CC2)n1`, the growth is 96%.

The next assay has as its system ACHN renal. Described as above. The settings on record: 10 µM unless noted.
With `O=C1OC(Cc2ccccc2)C1c1ccccc1` (configuration not stated), the growth is 104%.

On to `O=C1Nc2cc(-c3ccc(NC(=O)c4ccccc4)cc3)ccc2/C1=C/c1ccc[nH]1`, for which the growth is 95.8%.

Turning to `O=C(N/N=C/c1cc2ccccc2n2nnnc12)Nc1ccccc1`, the growth is 108%.

In the case of `O=C1c2ccc3c4c(ccc(c24)C(=O)N1CCCNCc1ccccc1)C(=O)N(CCCNCc1ccccc1)C3=O`, the growth was -53.5% (active).

With `C=C1C(=O)O[C@H]2[C@H]1CC/C(COC(=O)NCCc1c[nH]c3ccc(OC)cc13)=C\CC[C@@]1(C)O[C@@H]21`, the growth was -59% (active).

In the case of `CCOc1ccc(Nc2nc(-c3ccc4c(c3)NC(=O)CO4)cs2)cc1`, the growth was 52.3%.

Take `COc1ccc(C(=O)c2cc(C)c(OC)c(C)c2)c(OC)c1OC(=O)C(Cl)Cl`: the growth was 18.3%.

For `CN(C)c1ccc(Nc2c3ccccc3nc3cc(NC(=O)CCN4CCCC4)ccc23)cc1`, the growth was 1.64% (active).

As to `Cc1nc(N)nc(N[C@@H](C)c2nc3cccc(NCc4ccc(C(=O)NO)cc4)c3c(=O)n2-c2ccccc2)n1`, the growth is 101%.

`COc1ccc(C/C(=C(\C)c2ccc(OCCN3CCCC3)cc2)c2ccc(OCCN3CCCC3)cc2)cc1`: the growth is 54.1%.

For `NC(=NCCCOc1ccc(F)cc1)Nc1ccc(Cl)cc1`, the growth was 18.3%.

On to `CCCOC(=O)N[C@H]1CCc2c(Cl)c(OC)c(OC)c(OC)c2-c2ccc(SC)c(=O)cc21`, for which the growth is 30.7%.

`N#Cc1c(NC(=O)NCc2ccccc2)sc2c1CCCC2`: the growth is 46.2%.

Take `NCCCCCCNc1cc(-c2cccc(OC(F)(F)F)c2)nc2ccc(N3CCCC3)cc12`: the growth is -16.6% (active).

As for `C[C@H]1[C@H](C)CC[C@]2(C(=O)NCC#CCN3CCN(C)CC3)CC[C@]3(C)C(=CC[C@@H]4[C@@]5(C)Cc6c([nH]c7ccccc67)C(C)(C)[C@@H]5CC[C@]43C)[C@H]12`, the growth is 96.3%.

As for `N#Cc1c(NCc2ccccc2I)sc2c1CCCCC2`, the growth was 97.7%.

As for `CN1C(=O)NC(c2ccc3c(c2)OCO3)C=C1c1ccccc1` (configuration not stated), the growth is 105%.

In the case of `COc1cc(/C=C\C(=O)O)ccc1OCc1ccccc1`, the growth is 102%.

Take `CCN(CC)c1ccc(/C=N/NC(=O)CSc2nc3ccccc3c(=O)n2Cc2ccc(S(N)(=O)=O)cc2)c(O)c1`: the growth was 33.6%.

Consider `Cc1ccc(S(=O)(=O)NNC(=O)/C(=C\c2ccc(Cl)cc2)c2nc3ccccc3s2)cc1`, for which the growth was 97.7%.

With `CCOC(=O)[C@@H]1CCCN(S(=O)(=O)c2ccc(S(=O)(=O)N(CC)CC)c(F)c2)C1`, the growth is 75%.

For `Cc1ccc(CNc2c3ccccc3nc3cc(NC(=O)CCN4CCCC4)ccc23)cc1`, the growth was 12.3%.

Turning to `COc1ccc(CC(C)=C(c2ccc(OCCN3CCCCCC3)cc2)c2ccc(OCCN3CCCCCC3)cc2)cc1`, the growth is -100% (active).

Turning to `CCCCNC(=O)Oc1ccc(/C(=C(\C)c2ccccc2)c2ccc(OCCN3CCCCC3)cc2)cc1`, the growth was 90.1%.

In the case of `Cn1c2ccccc2c2c3c(c4c5ccccc5n(C)c4c21)C(=O)OC3`, the growth is 87.3%.

With `CNC(=O)c1cc(Cn2nc(C)c(NC(=O)Nc3ccc(Cl)c(C(F)(F)F)c3)c2C)ccn1`, the growth was 97.9%.

As for `O=C(Nc1ccc(NC(=O)c2cc(=O)[nH]c3ccccc23)cc1)Nc1cccc(Cl)c1`, the growth is 97.6%.

`COc1ccc(C(=O)CSc2nc(-c3cc(OC)ccc3OC)cc(-c3ccc(Cl)cc3)c2C#N)cc1`: the growth was 31%.

As for `Cc1cc(C)c(S(=O)(=O)Oc2ccccc2[N+](=O)[O-])c(C)c1`, the growth is 37.4%.

Consider `O=C(CCN1CCCC1)Nc1ccc2c(NCc3ccccc3)c3ccccc3nc2c1`, for which the growth was 9.88% (active).

Turning to `CCN(CC)c1ccc(/C=N/NC(=O)CSc2nc3ccccc3c(=O)n2CCc2ccc(S(N)(=O)=O)cc2)c(O)c1`, the growth was 28.7%.

As for `O=C(CSc1nc2sc3c(c2c(=O)n1-c1ccc(Cl)cc1)CCCC3)Nc1nc(-c2cccc(Br)c2)cs1`, the growth is 91.1%.

Take `COc1ccc(C(C)=O)c(OC)c1`: the growth was 110%.

In the case of `COc1cccc(-c2nc3occn3c2-c2ccnc(NCCCNS(=O)(=O)c3ccc(C(F)(F)F)cc3)n2)c1`, the growth is 89.3%.

Regarding `C=C1C(=O)O[C@H]2[C@H]1CC/C(C(=O)NCCCCCNC(=O)/C1=C/CC[C@@]3(C)O[C@H]3[C@H]3OC(=O)C(=C)[C@@H]3CC1)=C\CC[C@@]1(C)O[C@@H]21`, the growth was 102%.

`C=C1C(=O)O[C@H]2[C@H]1CC/C(COC(=O)NCc1c[nH]c3ccc(F)cc13)=C\CC[C@@]1(C)O[C@@H]21`: the growth is -84.1% (active).

Regarding `Cc1cc2nc3c4cccc(O)c4n(CCN(C)C)c3nc2cc1C`, the growth was 8.22% (active).

Regarding `O=C(Cc1ccccc1)NNc1nc(Cl)nc(N2CCN(C(c3ccccc3)c3ccccc3)CC2)n1`, the growth was 94.9%.
